From PubChem BioAssay (Tox21)
Values without a mark were called inactive. Inconclusive results are not listed. Entries that show only a call come without a potency. The source made the active and inactive calls. Unless noted, the call rests on the fitted dose curve; in most records, active means well fitted curve in the direction sought with a large enough effect in the repeat runs; inconclusive means weak or mixed curves; inactive means no such curve, though single readings can be large; an effect the other way counts as inactive or inconclusive.

Assays:
[1] = target: Estrogen receptor (Homo sapiens) (UniProt P03372); assay: qHTS assay to identify small molecule agonists of the estrogen receptor alpha (ER-alpha) signaling pathway in the presence of an antagonist (AID 1259383; calls by dose curve; further: nearly all actives have a fitted effect of over 15% in size; further: potency means the concentration at half of the fitted maximal effect; on activation: top concentration of the series differs between compounds)
Estrogen receptor (Homo sapiens), sequence (P03372 whole entry, looked up): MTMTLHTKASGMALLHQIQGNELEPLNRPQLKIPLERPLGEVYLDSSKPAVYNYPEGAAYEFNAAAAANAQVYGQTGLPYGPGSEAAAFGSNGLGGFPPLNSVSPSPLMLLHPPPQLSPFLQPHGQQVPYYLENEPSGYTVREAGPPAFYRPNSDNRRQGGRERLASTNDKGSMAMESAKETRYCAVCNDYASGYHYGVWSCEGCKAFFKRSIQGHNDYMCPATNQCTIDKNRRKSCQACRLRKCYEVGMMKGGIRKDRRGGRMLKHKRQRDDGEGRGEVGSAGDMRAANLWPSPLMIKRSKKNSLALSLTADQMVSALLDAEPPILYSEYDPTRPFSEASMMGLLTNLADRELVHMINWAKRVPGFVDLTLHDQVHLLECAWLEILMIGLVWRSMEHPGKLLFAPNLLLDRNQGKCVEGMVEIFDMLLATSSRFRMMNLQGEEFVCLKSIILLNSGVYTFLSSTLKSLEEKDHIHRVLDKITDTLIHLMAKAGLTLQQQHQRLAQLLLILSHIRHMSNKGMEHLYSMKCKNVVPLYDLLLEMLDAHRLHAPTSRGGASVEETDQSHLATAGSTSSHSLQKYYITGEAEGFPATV
Procedure, shortened: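 VM7Luc4E2, endog. ER-alpha + 4×ERE-luc; charcoal-stripped FBS, phenol red-free, 5 d; 24hr plating; +10.0nM ICI-182,780 (final); cpds 15 conc, 22hr, 37C/5% CO2; ONE-Glo luminescence.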

[2] = qHTS assay to identify small molecule agonists of the estrogen receptor alpha (ER-alpha) signaling pathway in the presence of an antagonist - cell viability counter screen (AID 1259386);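 further: series mostly up to about 92 µM; cells exposed to compounds for 22 h at 37 °C before the viability read; nearly all actives have a fitted effect of over 30% in size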
Procedure, shortened: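 VM7Luc4E2, stripped-serum pre-culture 5 d; 24hr plating; +ICI-182,780 10.0nM final; cpds 15 conc, 22hr, 37C/5% CO2; CellTiter-Fluor added at 21hr, fluorescence 1hr later.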

[3] = target: Progesterone receptor (Homo sapiens) (UniProt P06401); assay: qHTS assay to identify small molecule agonists of the progesterone receptor (PR) signaling pathway (AID 1346784; calls by dose curve; further: nearly all actives have a fitted effect of over 30% in size; further: potency means the concentration at half of the fitted maximal effect)
Progesterone receptor (Homo sapiens), sequence (P06401 whole entry, looked up): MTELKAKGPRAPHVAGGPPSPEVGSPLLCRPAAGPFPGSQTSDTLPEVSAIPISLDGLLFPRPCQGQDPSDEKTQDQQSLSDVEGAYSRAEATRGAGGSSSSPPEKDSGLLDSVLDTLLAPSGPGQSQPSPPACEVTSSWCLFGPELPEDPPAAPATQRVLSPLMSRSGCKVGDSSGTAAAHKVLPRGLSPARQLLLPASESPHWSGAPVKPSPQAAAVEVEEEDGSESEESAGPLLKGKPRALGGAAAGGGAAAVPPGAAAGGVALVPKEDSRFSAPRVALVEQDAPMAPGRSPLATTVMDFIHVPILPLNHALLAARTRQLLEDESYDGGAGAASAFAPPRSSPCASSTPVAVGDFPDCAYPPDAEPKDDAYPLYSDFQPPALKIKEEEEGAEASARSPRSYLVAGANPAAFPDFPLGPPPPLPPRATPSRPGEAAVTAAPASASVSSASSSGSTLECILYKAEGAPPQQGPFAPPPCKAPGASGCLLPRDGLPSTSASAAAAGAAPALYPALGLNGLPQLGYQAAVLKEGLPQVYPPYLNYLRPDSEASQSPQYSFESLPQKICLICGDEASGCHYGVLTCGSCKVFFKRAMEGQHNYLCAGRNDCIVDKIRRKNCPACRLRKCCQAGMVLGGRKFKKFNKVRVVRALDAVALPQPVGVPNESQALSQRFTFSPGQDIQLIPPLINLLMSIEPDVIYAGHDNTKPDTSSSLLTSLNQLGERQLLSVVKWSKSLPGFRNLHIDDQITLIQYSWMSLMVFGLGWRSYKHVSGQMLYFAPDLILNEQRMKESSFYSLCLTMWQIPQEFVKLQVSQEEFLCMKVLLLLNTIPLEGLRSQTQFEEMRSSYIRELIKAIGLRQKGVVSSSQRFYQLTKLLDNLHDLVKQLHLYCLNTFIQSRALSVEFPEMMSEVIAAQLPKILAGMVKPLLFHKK
Procedure, shortened: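 Reporter assay, GripTite PR-UAS-bla HEK 293T cells: 16 hr exposure to DMSO-dissolved compounds at 37C, 5% CO2, in steroid-depleted (2% charcoal-stripped FBS) medium; beta-lactamase measured by FRET fluorescence.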

[4] = target: Progesterone receptor (Homo sapiens) (UniProt P06401); assay: qHTS assay to identify small molecule antagonists of the progesterone receptor (PR) signaling pathway (AID 1346795; active means well fitted inhibition curve with a large enough effect in the signal ratio in the repeat runs, not every such curve was filed as active; the % refers to the signal ratio)
Procedure, shortened: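 Stimulus R5020 at 1 nM final; cells HEK293T PR-UAS-bla; medium with 2% charcoal-stripped FBS; compound exposure 16 hr at 37C, 5% CO2; detection by FRET beta-lactamase substrate, 2 hr, room temperature.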

[5] = qHTS assay to identify small molecule antagonists of the progesterone receptor (PR) signaling pathway - cell viability counter screen (AID 1346798); further: series mostly up to about 92 µM; nearly all actives have a fitted effect of over 50% in size
Procedure, shortened: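 In the same plates used for the beta-lactamase readout, cell viability of compound- and R5020-treated PR-UAS-bla HEK293T cells (16 hr, 37C) was assessed by CellTiter-Glo luminescence.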

[6] = qHTS assay to identify small molecule agonists of the progesterone receptor (PR) signaling pathway - cell viability counter screen (AID 1346799; calls by dose curve; further: nearly all actives have a fitted effect of over 45% in size)
Procedure, shortened: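 Multiplexed viability read: CellTiter-Glo luminescence, 30 min RT, following LiveBLAzer FRET measurement on PR-UAS-bla HEK293T cells exposed to compounds 16 hr.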

[7] = qHTS assay to identify small molecule antagonists of the TGF-beta/Smad signaling pathway - cell viability counter screen (AID 1346824); further: nearly all actives have a fitted effect of over 50% in size
Procedure, shortened: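 SBE-bla HEK 293T cells were plated overnight at 37 C, then given compounds in DMSO plus TGF-beta1 (added as 0.25 ng/mL solution) for 5 hr. After the bla read, CellTiter-Glo was added to the same wells and luminescence read after 30 min at room temperature.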

[8] = qHTS assay to identify small molecule agonists of the TGF-beta/Smad signaling pathway - cell viability counter screen (AID 1346829); further: top concentration of the series differs between compounds; nearly all actives have a fitted effect of over 45% in size
Procedure, shortened: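 After overnight seating at 37 C and 5% CO2, reporter cells got compounds for 5 hr and FRET substrate for 2 hr; cell viability then came from CellTiter-Glo luminescence.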

[9] = qHTS assay to identify small molecule agonists of the TGF-beta/Smad signaling pathway (AID 1346859; active means well fitted activation curve with a large enough effect in the signal ratio in the repeat runs, not every such curve was filed as active; the % refers to the signal ratio; further: series mostly up to about 77 µM)
Procedure, shortened: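 Screening used HEK 293T SBE-bla cells at 4,000/well. Test agents: 5 hr, 37 C. Detection: FRET substrate, 2 hr RT, then excitation 405 nm with emissions at 460 and 530 nm.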

[10] = target: Thyrotropin-releasing hormone receptor (Homo sapiens) (UniProt P34981); assay: qHTS assay to identify small molecule antagonists of the thyrotropin-releasing hormone receptor (TRHR) signaling pathway (AID 1346877; active means well fitted inhibition curve with a large enough effect in the repeat runs, not every such curve was filed as active; further: series mostly up to about 51 µM)
Thyrotropin-releasing hormone receptor (Homo sapiens), sequence (P34981 whole entry, looked up): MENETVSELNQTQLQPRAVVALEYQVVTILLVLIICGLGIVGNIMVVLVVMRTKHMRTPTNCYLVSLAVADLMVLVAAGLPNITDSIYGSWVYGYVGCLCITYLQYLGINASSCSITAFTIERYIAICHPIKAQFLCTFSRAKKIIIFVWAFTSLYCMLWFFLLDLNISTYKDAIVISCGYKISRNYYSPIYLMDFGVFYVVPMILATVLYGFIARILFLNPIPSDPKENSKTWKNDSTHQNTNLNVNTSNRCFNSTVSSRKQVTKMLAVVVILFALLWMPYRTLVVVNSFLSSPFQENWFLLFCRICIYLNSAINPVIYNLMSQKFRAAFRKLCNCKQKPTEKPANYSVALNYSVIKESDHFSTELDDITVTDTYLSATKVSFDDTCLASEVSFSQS
Procedure, shortened: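 Intracellular calcium fluorescence, read kinetically every second over 3 min, reports TRH-evoked signalling in HEK293 cells carrying TRHR. Test compounds were added 5 min ahead of a 1 nM TRH challenge.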

[11] = target: Thyrotropin-releasing hormone receptor (Homo sapiens) (UniProt P34981); assay: qHTS assay to identify small molecule agonists of the thyrotropin-releasing hormone receptor (TRHR) signaling pathway (AID 1346891; calls by dose curve; further: series mostly up to about 58 µM)
Procedure, shortened: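 Readout was intracellular calcium fluorescence in TRHR-Hek293 cells. Cells were incubated 18 h, dye-loaded 2 h at 37 °C, and treated with compound in agonist mode.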

[12] = Human pregnane X receptor (PXR) small molecule agonists, qHTS cell viability counter screen (AID 1346977); further: nearly all actives have a fitted effect of over 50% in size
Procedure, shortened: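 In each well, the PXR reporter HepG2 line was checked for viability: CellTiter-Fluor reagent added 23hr post-dosing, fluorescence read after 1hr incubation at 37C.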

[13] = Caspase-3/7 induction in HepG2 cells by small molecules, qHTS assay (AID 1346978); further: nearly all actives have a fitted effect of over 15% in size
Procedure, shortened: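 Wild-type HepG2 cells (2,000/well) were settled 5 h at 37 C, 5% CO2, then exposed to compounds in DMSO for 17 h. Caspase-3/7 activity was read by luminescence 30 min after adding Caspase-Glo 3/7 reagent at room temperature.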

[14] = Caspase-3/7 induction in CHO-K1 cells by small molecules, qHTS cell viability counter screen (AID 1346979); further: nearly all actives have a fitted effect of over 35% in size
Procedure, shortened: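 Following a 5hr settling period, CHO-K1 cells at 1,500 per well received DMSO-dissolved compounds. Cell viability was quantified 16hr later by CellTiter-Fluor fluorescence, measured after 1hr with reagent at 37C.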

[15] = Caspase-3/7 induction in CHO-K1 cells by small molecules, qHTS assay (AID 1346980); further: nearly all actives have a fitted effect of over 15% in size
Procedure, shortened: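 Wild-type cells were seeded at 1,500 per well and settled 5 hr at 37 C, 5% CO2, then exposed to DMSO-dissolved compounds for 17 hr. Caspase-Glo 3/7 reagent was added, and luminescence was read after 30min at room temperature.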

[16] = target: Nuclear receptor subfamily 1 group I member 2 (Homo sapiens) (UniProt O75469); assay: Human pregnane X receptor (PXR) small molecule agonists, qHTS assay (AID 1346982); further: nearly all actives have a fitted effect of over 35% in size; further: potency means the concentration at half of the fitted maximal effect
Nuclear receptor subfamily 1 group I member 2 (Homo sapiens), sequence (O75469 whole entry, looked up): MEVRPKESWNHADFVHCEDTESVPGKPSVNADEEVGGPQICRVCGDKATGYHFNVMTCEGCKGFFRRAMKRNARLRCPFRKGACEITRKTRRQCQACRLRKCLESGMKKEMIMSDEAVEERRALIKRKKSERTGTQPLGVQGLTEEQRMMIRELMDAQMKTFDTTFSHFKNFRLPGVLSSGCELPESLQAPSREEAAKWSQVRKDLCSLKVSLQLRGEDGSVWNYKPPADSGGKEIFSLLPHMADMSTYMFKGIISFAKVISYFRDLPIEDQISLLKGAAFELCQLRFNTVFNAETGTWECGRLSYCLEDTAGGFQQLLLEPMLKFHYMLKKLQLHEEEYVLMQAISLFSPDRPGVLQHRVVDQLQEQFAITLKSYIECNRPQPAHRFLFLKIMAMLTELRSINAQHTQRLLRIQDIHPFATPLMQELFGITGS
Procedure, shortened: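 Luciferase signal from ONE-Glo (30 min, room temperature) measured activation of hPXR-driven CYP3A4 reporter expression in PXR-Luc HepG2 cells treated with compounds for 24 hr at 37 C.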

[17] = Caspase-3/7 induction in HepG2 cells by small molecules, qHTS cell viability counter screen (AID 1346981); further: series mostly up to about 92 µM; nearly all actives have a fitted effect of over 30% in size
Procedure, shortened: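 HepG2, WT, 2,000 cells/well; 5 hr pre-incubation 37 C/5% CO2; compound pin-transferred from DMSO; 16 hr exposure; CellTiter-Fluor, 1 hr; fluorescence read.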

[18] = target: Nuclear receptor subfamily 1 group I member 2 (Rattus norvegicus) (UniProt Q9R1A7); assay: Rat pregnane X receptor (rPXR) activation by small molecules, qHTS assay (AID 1346983); settings: rPXR luciferase reporter cells, One-Glo luminescence, 24 h; max activation: stronger effect = higher value; further: nearly all actives have a fitted effect of over 20% in size
Nuclear receptor subfamily 1 group I member 2 (Rattus norvegicus), sequence (Q9R1A7 whole entry, looked up): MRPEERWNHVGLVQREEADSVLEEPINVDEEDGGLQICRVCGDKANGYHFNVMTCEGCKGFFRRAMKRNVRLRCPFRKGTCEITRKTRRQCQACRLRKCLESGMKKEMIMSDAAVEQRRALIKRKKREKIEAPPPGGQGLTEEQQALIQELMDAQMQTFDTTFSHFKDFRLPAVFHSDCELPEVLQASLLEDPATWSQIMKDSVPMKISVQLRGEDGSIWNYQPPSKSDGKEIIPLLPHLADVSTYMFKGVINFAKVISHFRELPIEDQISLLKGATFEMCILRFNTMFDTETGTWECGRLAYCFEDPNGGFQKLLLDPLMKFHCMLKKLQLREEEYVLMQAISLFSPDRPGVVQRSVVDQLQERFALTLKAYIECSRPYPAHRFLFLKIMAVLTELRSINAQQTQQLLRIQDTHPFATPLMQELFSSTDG
Procedure, shortened: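 Cell-based rPXR luciferase reporter assay, 2,000 cells per well, rested 5hr at 37 C before compound addition in DMSO, then 24 hr at 37 C. One-Glo reagent was added and luminescence read after 30 min at room temperature.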

[19] = qHTS assay to identify small molecule agonists or antagonists of the thyroid stimulating hormone receptor (TSHR) signaling pathway - wild type cell line counter screen (AID 1259384; calls by dose curve)
Procedure, shortened: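 Wild-type HEK293 cells were plated 18 h at 37 C/5% CO2, pin-dosed with compound plus Ro20-1724 medium, held 30 min at room temperature, then given cAMP-d2 and anti-cAMP-cryptate; fluorescence was read after 1 h. Fifteen concentrations, triplicate.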

[20] = target: Thyrotropin receptor (Homo sapiens) (UniProt P16473); assay: qHTS assay to identify small molecule antagonists of the thyroid stimulating hormone receptor (TSHR) signaling pathway (AID 1259385; calls by dose curve; further: nearly all actives have a fitted effect of over 20% in size)
Thyrotropin receptor (Homo sapiens), sequence (P16473 whole entry, looked up): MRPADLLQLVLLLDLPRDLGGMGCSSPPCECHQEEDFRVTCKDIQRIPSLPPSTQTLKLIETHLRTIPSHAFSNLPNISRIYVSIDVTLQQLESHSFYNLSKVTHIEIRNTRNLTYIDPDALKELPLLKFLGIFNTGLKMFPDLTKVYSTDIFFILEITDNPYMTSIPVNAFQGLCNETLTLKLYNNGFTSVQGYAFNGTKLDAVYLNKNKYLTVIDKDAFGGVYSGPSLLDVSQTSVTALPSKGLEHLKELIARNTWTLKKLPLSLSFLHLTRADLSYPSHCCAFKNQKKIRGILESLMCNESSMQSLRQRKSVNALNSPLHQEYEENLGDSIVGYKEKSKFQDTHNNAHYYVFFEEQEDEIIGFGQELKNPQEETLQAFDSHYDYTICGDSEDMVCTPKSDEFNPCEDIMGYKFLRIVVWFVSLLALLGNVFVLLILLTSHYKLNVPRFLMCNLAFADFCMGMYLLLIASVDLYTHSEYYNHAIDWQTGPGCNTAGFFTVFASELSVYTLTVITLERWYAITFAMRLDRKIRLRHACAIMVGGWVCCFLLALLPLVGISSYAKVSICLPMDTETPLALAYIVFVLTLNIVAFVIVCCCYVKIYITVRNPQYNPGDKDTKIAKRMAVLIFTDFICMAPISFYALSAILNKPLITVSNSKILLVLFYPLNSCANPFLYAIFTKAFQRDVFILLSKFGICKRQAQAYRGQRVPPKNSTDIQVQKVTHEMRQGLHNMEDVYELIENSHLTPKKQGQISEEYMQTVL
Procedure, shortened: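 TSHR-HEK293 cells were plated and held 18 h at 37C/5% CO2, then given compound plus Ro20-1724 and stimulated with TSH at 1.5 ng/mL final. After 30 min at room temperature, cAMP was detected with cAMP-d2/anti-cAMP-cryptate (1 h) by fluorescence.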

| SMILES | Potency [1] | outcome [2] | Potency [3] | Potency [4] | outcome [5] | Potency [6] | outcome [7] | outcome [8] | outcome [9] | outcome [10] | Potency [11] | outcome [12] | outcome [13] | Potency [14] | outcome [15] | Potency [16] | outcome [17] | max activation [18] [%] | outcome [19] | outcome [20] |
| --- | --- | --- | --- | --- | --- | --- | --- | --- | --- | --- | --- | --- | --- | --- | --- | --- | --- | --- | --- | --- |
| CCCC(=O)C(CC)Sc1ccoc1C (centres undefined) | inactive | inactive | inactive | inactive | inactive | inactive | inactive | inactive | inactive | inactive | inactive | inactive | inactive | inactive | inactive | inactive | – | – | – | – |
| CCOC(=O)c1ccc(N(C)C)cc1 | inactive | inactive | inactive | inactive | inactive | inactive | inactive | inactive | inactive | – | – | inactive | inactive | inactive | inactive | 54.5 µM (active) | inactive | – | – | – |
| COc1cc(OC)cc(OC)c1 | inactive | inactive | inactive | – | inactive | inactive | – | inactive | inactive | inactive | inactive | inactive | inactive | inactive | inactive | inactive | inactive | -1.98 | – | – |
| O=P(O)(O)C(O)(Cc1cccnc1)P(=O)(O)O | inactive | inactive | inactive | – | – | inactive | inactive | inactive | inactive | – | – | inactive | inactive | inactive | inactive | inactive | inactive | -2.56 | – | – |
| BrCCOc1ccccc1 | inactive | inactive | inactive | inactive | inactive | inactive | inactive | inactive | inactive | inactive | inactive | inactive | – | inactive | inactive | inactive | inactive | – | – | – |
| CN1CCN(C(=O)C2CCCCC2)CC1 | inactive | inactive | inactive | inactive | inactive | inactive | – | inactive | inactive | inactive | inactive | inactive | – | inactive | inactive | inactive | inactive | -9.64 | – | – |
| CC(O)C(CO)C(C)O (centres undefined) | inactive | inactive | inactive | inactive | – | inactive | inactive | inactive | inactive | inactive | inactive | inactive | – | inactive | inactive | inactive | inactive | – | – | – |
| CC(C)(C)C(=O)CCc1ccc(Cl)cc1 | inactive | inactive | inactive | inactive | – | inactive | inactive | inactive | inactive | inactive | inactive | inactive | – | inactive | inactive | inactive | inactive | – | – | – |
| O=S(=O)(O)CC(O)CCl (centres undefined) | inactive | inactive | inactive | inactive | inactive | inactive | inactive | inactive | inactive | inactive | inactive | inactive | inactive | inactive | inactive | inactive | inactive | – | – | – |
| CC(C)(C)c1ccc(C(=O)CCCCl)cc1 | 7.5 µM (active) | inactive | inactive | inactive | inactive | inactive | inactive | inactive | inactive | inactive | inactive | inactive | inactive | inactive | inactive | 26.6 µM (active) | inactive | – | – | – |
| Nc1nc(Cl)cc(Cl)n1 | inactive | inactive | inactive | inactive | inactive | – | inactive | inactive | – | inactive | inactive | inactive | inactive | – | inactive | inactive | inactive | – | – | – |
| CC1=C(O)C(=O)CO1 | inactive | inactive | inactive | – | inactive | inactive | inactive | – | inactive | inactive | inactive | inactive | inactive | inactive | inactive | inactive | inactive | – | – | – |
| CCCCNCC | inactive | inactive | inactive | – | inactive | inactive | inactive | – | inactive | inactive | inactive | inactive | inactive | inactive | inactive | inactive | inactive | – | – | – |
| CC(CN1CC(=O)NC(=O)C1)N1CC(=O)NC(=O)C1 (centres undefined) | inactive | inactive | inactive | inactive | inactive | inactive | inactive | inactive | inactive | inactive | inactive | inactive | – | inactive | inactive | – | – | – | – | – |
| CCCC(C)C(O)CC (centres undefined) | – | inactive | inactive | inactive | – | inactive | inactive | inactive | inactive | – | – | inactive | inactive | inactive | inactive | inactive | inactive | – | inactive | inactive |
| C=CCN(CC=C)CC=C | – | inactive | inactive | – | inactive | inactive | inactive | inactive | inactive | inactive | inactive | inactive | inactive | inactive | inactive | inactive | inactive | – | inactive | inactive |
| CC(CC(=O)Cl)CC(C)(C)C (centres undefined) | inactive | – | 12.3 µM (active) | inactive | inactive | – | inactive | – | inactive | – | – | inactive | – | inactive | inactive | inactive | inactive | – | – | – |
| C=C(C)C(=O)OCCCC | – | inactive | inactive | – | inactive | inactive | inactive | – | inactive | inactive | inactive | inactive | inactive | inactive | inactive | inactive | inactive | – | inactive | inactive |
